Measured values reported in PubChem BioAssay.
“And” between values parts separate entries of the source, which are not always exact repeats. Identical values can stand only once. The source made the active and inactive calls.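 How the source made its calls, unless noted: active means compounds that lower survival of HCT116 colon cancer cells in the luminescence readout, no numeric limit stated; inactive means the rest.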

Assays:
[1] = compounds altering viability of human ES cells (AID 493140; call rule not given here;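 further: cells exposed to compounds for four days before counting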); conditions: human embryonic stem cell survival screen; stronger effect = higher value
[2] = P. berghei load reduction in hepatocytes – cell-based, HepG2, luciferase luminescence, HepG2 viability, primary screen (AID 624349; in the data active means parasite load remaining mostly below about 12%, no sharp cut-off; inactive means mostly above about 10%;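 further: 100% = mean of DMSO negative control wells on the same plate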); conditions: P. berghei liver stage in HepG2, luciferase luminescence, concentration not given here; parasite load remaining: stronger effect = lower value; viability: measured here: HepG2 viability without parasites
[3] = Wnt pathway potentiators raising nuclear beta-catenin – imaging, WNT3A-conditioned medium, mouse C2C12, NPC library, primary screen (AID 1117326; in the data active means nuclear beta-catenin stimulation mostly above about 4.2%, no sharp cut-off; inactive means mostly below about 10%); conditions: stronger effect = higher value
[4] = stimulators of insulin release from INS-1E, primary screen, cell-based, 5 mM glucose, NPC library (AID 1117329;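 active means compound raises insulin release from rat beta cells at 5 mM glucose, no numeric limit stated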); conditions: rat INS-1E insulin secretion, at 10 µM, stronger effect = higher value
[5] = growth inhibition of GSK3B-pretreated HCT116 cells – cell-based, CellTiter-Glo, 0.2 to 20 µM (AID 1117336;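 active means compounds lowering colon cancer cell viability after pretreatment blocking the GSK3B kinase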); conditions: HCT116 viability after GSK3B inhibitor, at 20 µM, stronger effect = higher value
[6] = inhibition of endothelial tube formation, primary screen, imaging, VEGF stimulated, CD31 staining, tube area, NPC library (AID 1117340;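 active means compound that reduces growth-factor-driven endothelial tube area in a mixed cell culture, no cutoff stated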); conditions: VEGF-stimulated ADSC/ECFC co-culture, at 10 µM, stronger effect = higher value
[7] = GLP1 release stimulators, primary, NCI-H716, NPC library (AID 1117341;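 active means compound raises GLP1 secretion from the human gut endocrine cells, with no numeric limit stated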); conditions: NCI-H716 cells, at 10 µM, stronger effect = higher value
[8] = HCT116 colon cancer cell growth inhibition, primary screen, CellTiter-Glo luminescence, NPC library (AID 1117342); conditions: at 20 µM (top of the series)
[9] = reduced SW480 viability measured with CellTiter-Glo, NPC library, primary (AID 1117343;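 active means compounds that lower viability of the colon cancer cells in the luminescence readout, with no numeric limit stated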); conditions: CellTiter-Glo luminescence; at 20 µM (top of the series)
[10] = NPC library primary testing for decreased DLD-1 cell viability via CellTiter-Glo (AID 1117346;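 active means compounds that lower survival of DLD-1 colon cancer cells in the luminescence readout, no cutoff given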); conditions: DLD-1 viability, CellTiter-Glo luminescence; at 20 µM (top of the series)
[11] = EMT-state selective cytotoxicity in co-culture – imaging, PC-3E GFP, TEM4-18 mCherry, primary screen (AID 1345086;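 active means compounds killing one labelled cell type while sparing the other, by normalised counts and ratio limits, not self-fluorescent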;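 on all read-outs here: cells exposed to compound for 72 h before imaging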;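 on red/green cell ratio (normalised): normalised mesenchymal count divided by normalised epithelial count so high means epithelial killing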); conditions: PC-3E GFP / TEM4-18 mCherry co-culture, imaging cell counts, at 1 µM; for red/green cell ratio (normalised): actives lie on both sides
[12] = viability loss with induced miR-34 in A549 – imaging, A549 dox-inducible miR-34, nuclei and caspase counts, primary screen (AID 1347080;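 active means compounds whose cell count with miR-34 switched on is under 0.7 times the count with it off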); conditions: A549 miR-34 inducible, Hoechst nuclei count, 48 h
[13] = MELAS cybrid and Rieske KO viability enhancers – cell-based, MELAS cybrids, Rieske KO mouse fibroblasts, CellTiter-Glo, primary screen (AID 1508586;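 active means mean z-score across replicates of 1.96 or higher in either the MELAS or the Rieske mutant cell line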;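 further: z relative to plate mean and SD of compound and empty wells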); conditions: low glucose
[14] = target: NAD(+) hydrolase SARM1 (Homo sapiens) (UniProt Q6SZW1); assay: blocking NAD cleavage by SARM1 SAM-TIR – cell lysate, NAD-Glo luminescence (AID 1508614;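 active means compound whose remaining NAD level is above about 45 nM, limit read from the data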); conditions: SAM-TIR HEK293T lysate NADase, at 1 µM, stronger effect = higher value
Chain of NAD(+) hydrolase SARM1 (Homo sapiens) (Q6SZW1 whole entry, looked up): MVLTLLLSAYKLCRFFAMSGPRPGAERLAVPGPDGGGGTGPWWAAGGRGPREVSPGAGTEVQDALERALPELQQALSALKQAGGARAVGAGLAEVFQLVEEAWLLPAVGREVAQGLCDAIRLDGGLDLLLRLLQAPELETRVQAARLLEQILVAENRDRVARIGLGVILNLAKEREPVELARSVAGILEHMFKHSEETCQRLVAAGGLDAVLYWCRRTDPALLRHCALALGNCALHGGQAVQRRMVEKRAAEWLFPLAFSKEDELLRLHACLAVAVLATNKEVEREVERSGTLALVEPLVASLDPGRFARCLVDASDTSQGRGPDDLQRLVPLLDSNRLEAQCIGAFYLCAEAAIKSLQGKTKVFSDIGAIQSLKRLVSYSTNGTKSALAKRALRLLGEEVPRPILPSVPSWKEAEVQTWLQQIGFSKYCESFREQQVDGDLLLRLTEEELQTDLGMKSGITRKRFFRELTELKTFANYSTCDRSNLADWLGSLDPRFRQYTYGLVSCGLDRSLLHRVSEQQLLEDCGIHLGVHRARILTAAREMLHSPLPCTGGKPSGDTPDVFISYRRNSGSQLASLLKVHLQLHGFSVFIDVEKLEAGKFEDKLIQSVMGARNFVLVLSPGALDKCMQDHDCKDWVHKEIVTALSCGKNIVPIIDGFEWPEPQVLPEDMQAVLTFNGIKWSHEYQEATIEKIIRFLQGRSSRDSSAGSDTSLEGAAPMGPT

[15] = galactose survival enhancers in mitochondrial complex I cybrids – cell-based, galactose medium, ATP luminescence, primary screen (AID 1645843;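 active means z-score of at least 1.8 in each of two replicates, scored against plate mean and spread of sample wells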;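 further: positive z means more ATP and so rescue of galactose-driven cybrid death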); conditions: complex I mutant cybrid cells, 72 h, stronger effect = higher value
[16] = measured here: epithelial PC-3E GFP cell survival
[17] = measured here: mesenchymal TEM4-18 mCherry cell survival
[18] = measured here: relative caspase fold change +Dox/-Dox
[19] = measured here: total cells with miR-34 induction, stronger effect = lower value
[20] = measured here: total cells without miR-34 induction
[21] = MELAS cybrid survival, CellTiter-Glo 48 h, stronger effect = higher value
[22] = Rieske KO mouse fibroblast survival, CellTiter-Glo 72 h
[23] = stronger effect = lower value, cell number ratio, induced over uninduced

With COc1ccc(CN2CCNCC2)c(OC)c1OC the survival [1] was 5.83 (inactive), the parasite load remaining [2] was 122% (inactive) and 71.5% (inactive) and the viability [2] was 118% and 81.2%. For the same molecule, the nuclear beta-catenin stimulation ([3]; at 10 µM) was 0.8% (inactive), the nuclear beta-catenin stimulation ([3]; stimulation, at 2 µM) was 1.1% and the insulin secretion stimulation [4] was -0.9% (inactive). For the same molecule, the viability decrease [5] was 14.1% (inactive), the tube area decrease [6] was 8.8% (inactive) and the GLP1 secretion stimulation [7] was 0% (inactive). The inhibition of viability [8] was 19.3% (inactive), the viability decrease (inhibition) [9] was -6.6% (inactive) and the viability decrease (inhibition) [10] was 1.5% (inactive). For the same molecule, the red/green cell ratio (normalised) [11] was 0.94 (inactive), the normalised cell number [11, 16] was 1.11 and the normalised cell number [11, 17] was 1.05. The fold change ([12]; stronger effect = lower value) was 0.892 (inactive), the fold change [12, 18] was 1.29 and the cell count [12, 19] was 9020. The cell count [12, 20] was 10100, the z-score [13, 21] was 0.315 (inactive) and the z-score [13, 22] was 0.274. The remaining NAD [14] was 10 nM (inactive).

In the case of Nc1nc(N)nc(NC2CC2)n1, the nuclear beta-catenin stimulation ([3]; at 10 µM) is reported as 0.9% (inactive), the nuclear beta-catenin stimulation ([3]; stimulation, at 2 µM) is reported as 2.8% and the insulin secretion stimulation [4] is reported as -1.3% (inactive). The viability decrease [5] was -16.8% (inactive), the tube area decrease [6] was 5.4% (inactive) and the GLP1 secretion stimulation [7] was 2.4% (inactive). The inhibition of viability [8] was 2.07% (inactive), the viability decrease (inhibition) [9] was -5.7% (inactive) and the viability decrease (inhibition) [10] was -8.2% (inactive). The red/green cell ratio (normalised) [11] was 0.97 (inactive), the normalised cell number [11, 16] was 1 and the normalised cell number [11, 17] was 0.96. The fold change ([12]; stronger effect = lower value) was 0.94 (inactive) and 0.918 (inactive), the fold change [12, 18] was 0.828 and 0.774 and the cell count [12, 19] was 8490 and 8320. The cell count [12, 20] was 9030 and 9070, the z-score [13, 21] was -0.201 (inactive) and the z-score [13, 22] was -0.194. The remaining NAD [14] was 10 nM (inactive).

With COP(=O)(OC)OC=C(Cl)Cl the parasite load remaining [2] was 43.6% (inactive), the viability [2] was 96% and the nuclear beta-catenin stimulation ([3]; at 10 µM) was -0.5% (inactive). The nuclear beta-catenin stimulation ([3]; stimulation, at 2 µM) was -1.3%, the insulin secretion stimulation [4] was -1.6% (inactive) and the viability decrease [5] was 37% (inactive). For the same molecule, the tube area decrease [6] was -16.8% (inactive), the GLP1 secretion stimulation [7] was -1.2% (inactive) and the inhibition of viability [8] was -1.53% (inactive). For the same molecule, the viability decrease (inhibition) [9] was 26.8% (inactive), the viability decrease (inhibition) [10] was -3.8% (inactive) and the red/green cell ratio (normalised) ([11]; counts scaled to control wells, 1 = unselective) was 1.1 (inactive). The normalised cell number [11, 16] was 1.09, the normalised cell number [11, 17] was 1.2 and the fold change [12, 23] was 0.895 (inactive). The fold change [12, 18] was 1.25, the cell count [12, 19] was 10900 and the cell count [12, 20] was 12200. For the same molecule, the remaining NAD [14] was 10 nM (inactive).

For O=C(O)c1ccc2[nH]cc(CCCCN3CC=C(c4ccccc4)CC3)c2c1, the nuclear beta-catenin stimulation ([3]; at 10 µM) was -0.5% (inactive), the nuclear beta-catenin stimulation ([3]; stimulation, at 2 µM) was -1.8% and the insulin secretion stimulation [4] was 2.5% (inactive). For the same molecule, the viability decrease [5] was 5.1% (inactive), the tube area decrease [6] was -17.1% (active) and the GLP1 secretion stimulation [7] was -2% (inactive). The inhibition of viability [8] was 18.8% (inactive), the viability decrease (inhibition) [9] was -17.9% (inactive) and the viability decrease (inhibition) [10] was -14.3% (inactive). For the same molecule, the fold change [12, 23] was 0.916 (inactive), the fold change [12, 18] was 1.13 and the cell count [12, 19] was 8600. For the same molecule, the cell count [12, 20] was 9380 and the z-score [15] was -0.035 (inactive).

For COC[C@@H](NC(C)=O)C(=O)NCc1ccccc1, the nuclear beta-catenin stimulation ([3]; at 10 µM) was 0.6% (inactive), the nuclear beta-catenin stimulation ([3]; stimulation, at 2 µM) was -0.7% and the insulin secretion stimulation [4] was -0.4% (inactive). For the same molecule, the viability decrease [5] was -7.9% (inactive), the tube area decrease [6] was -1.1% (inactive) and the GLP1 secretion stimulation [7] was -0.8% (inactive). For the same molecule, the inhibition of viability [8] was 1.2% (inactive), the viability decrease (inhibition) [9] was -1% (inactive) and the viability decrease (inhibition) [10] was 9.6% (inactive).

In the case of Cc1nnc2n1-c1sc(CCC(=O)N3CCOCC3)cc1C(c1ccccc1Cl)=NC2, the nuclear beta-catenin stimulation ([3]; at 10 µM) is reported as 0.3% (inactive), the nuclear beta-catenin stimulation ([3]; stimulation, at 2 µM) is reported as -0.9% and the insulin secretion stimulation [4] is reported as 3.7% (inactive). The viability decrease [5] was 11.7% (inactive), the tube area decrease [6] was 1.8% (inactive) and the GLP1 secretion stimulation [7] was 0.4% (inactive). The inhibition of viability [8] was 13.6% (inactive), the viability decrease (inhibition) [9] was -4.5% (inactive) and the viability decrease (inhibition) [10] was -5.7% (inactive). For the same molecule, the fold change ([12]; stronger effect = lower value) was 1.01 (inactive), the fold change [12, 18] was 0.912 and the cell count [12, 19] was 9280. The cell count [12, 20] was 9210 and the z-score [15] was -0.365 (inactive).
